Source: PubChem
ATXN viability: reduces viability in counter-screen for ATXN expression inhibitors; Potency, µM (titrated, usually from 56.7 µM), actives largely listed as cytotoxic; hit rate 0.49% among 400,000; S2 cells (HEK-293 line with an ATXN2-luciferase reporter) viability, CellTiter-Fluor protease fluorescence, 24 h; further: potency means the concentration at half of the fitted maximal effect; nearly all actives have a fitted effect of over 40% in size
MCF10A rerep: DNA re-replication induction in MCF 10a cells | MCF 10A DNA re-replication, Hoechst nuclear intensity, 48 h | Potency, µM (series often up to 46.1 µM), for the others: at the top dose activity, positive = re-replication, usual class: activators | hit rate 2.9% among 350,000; further: potency means the concentration at half of the fitted maximal effect; % of control where 0% means no effect; nearly all actives have a fitted effect of over 50% in size
PINK1 modulator: PINK1 expression modulation; Potency, µM (highest dose often 76.6 µM), for inactives: top-dose activation (PINK1 increase), actives largely listed as activators; PINK1 immunofluorescence, high-content cytometry, 24 h; AID 624263; hit rate 0.2% among 410,000; active means well fitted activation curve with a large enough effect; inconclusive means small, poorly fitted or top-dose-only effect; cell line not stated here; further: potency means the concentration at half of the fitted maximal effect; % of control where 0% means no effect; nearly all actives have a fitted effect of over 65% in size
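Cells are seeded, rested 12 hours, then given compound at five concentrations or DMSO for 24 hours. After fixation, blocking and antibody staining, PINK1 amount and mitochondrial localization are scored; CCCP serves as control.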
IL-1B inflam inh: blocks inflammasome-driven IL-1 beta release. THP-1 LPS/ATP IL-1B secretion, AlphaLISA, 16 h; hits give low values. activity change, % at 57.5 µM. hit rate 4.7% among 360,000. AID 743279; in the data active means activity change below about -50%; inconclusive means mostly about -30% to -49%; further: on the % scale 0 is the no-effect control and ±100 the full control effect
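Secreted IL-1B measured by AlphaLISA bead assay after 16 h compound exposure of THP-1 cells; compounds (final up to 57.5 uM) added 1 h before LPS (250 ng/mL) and ATP (1.25 mM) stimulation; lower signal means less secretion.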
ATXN2 expr inh: inhibitors of ATXN2 expression | hit rate 0.72% among 360,000 | HEK-293 ATXN2-luciferase reporter, luminescence, 24 h | Potency, µM (titrated, usually from 57 µM), for inactives: at the top dose activity change, negative = inhibition, hits mostly inhibitors | AID 1745845; further: potency means the concentration at half of the fitted maximal effect; on the % scale 0 is the no-effect control and ±100 the full control effect; nearly all actives have a fitted effect of over 55% in size
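ATXN2-luciferase reporter cells (luciferase flanked by upstream and downstream ATXN2 gene portions) were treated 24 h at 37 °C with compounds at up to 57 uM. SteadyGlo luminescence gave expression; GF-AFC fluorescence gave viability.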
SW480 rereplic: induces DNA re-replication in SW480 colon adenocarcinoma cells; hit rate 1.8% among 340,000; SW480 DNA re-replication, Hoechst DNA content imaging, 48 h; Potency, µM (doses to about 46.1 µM), without a hit: top-dose re-replication activation, actives largely listed as activators; further: potency means the concentration at half of the fitted maximal effect; % of control where 0% means no effect; nearly all actives have a fitted effect of over 55% in size
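Compounds, transferred as 23 nL by pin tool, were incubated with cells for 48 hr; DNA content per nucleus was then quantified by Hoechst staining and fluorescence plate imaging.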
* hit, by the source's call; i = inactive; ? = inconclusive; / = not tested or not shown; ! = not confirmed by another sample; [ ] = dose if it differs, or a comment. In the library only some 7.1% were active in any assay of this set; here they are far more common. Unless noted, the call rests on the fitted dose curve; in most records, active means well fitted curve in the direction sought with a large enough effect; inconclusive means small, poorly fitted or top-dose-only effect, or another doubt; inactive means no such curve, though single readings can be large; an effect the other way counts as inactive or inconclusive.

SMILES	ATXN viability	MCF10A rerep	PINK1 modulator	IL-1B inflam inh	ATXN2 expr inh	SW480 rereplic
Cc1cccc(NC(=O)CSc2nc(C)cc(C)c2C(=O)Nc2ccc(Cl)cc2)c1	i	/	8%	/	1%	/
CCOc1cc(CNC(C)(C)CO)cc(Br)c1OCc1ccc(Cl)cc1Cl	/	6.5µM*	?	?	?	28%
NC(=O)C1CCN(c2csc3ccc(F)cc3c2=O)CC1	?	/	5%	/	8%	/
N#Cc1ccc(/C=C/C(=O)c2ccco2)cc1	?	?	-3%	-29	-11%	?
CCCCCCSc1ccc(-c2nc3ccc(C)cn3c2NCc2ccccc2)cc1OC	?	84%	?	-53*!	?	?
N#Cc1c(Nc2ccccc2C(F)(F)F)s[nH]c1=O	i	18µM*	0%	/	-9%	?
Cc1cccc(N2CCN(C(=O)c3c(C)nn(Cc4ccccc4Cl)c3C)CC2)c1C	i	15µM*	9%	?	-35%	?
COc1ccc(S(=O)(=O)NCC(c2ccco2)S(=O)(=O)c2cccs2)cc1OC (configuration not stated)	/	/	1%	/	/	/
COc1cccc(CNC(=O)CSc2ncc3c(n2)-c2cc(Cl)ccc2N(C)S3(=O)=O)c1	i	/	0%	/	-6%	/
COc1ccccc1CNc1nc(NC(C)C)nc2ccsc12	i	/	?	-98*	0%	/
COc1ccc(CNCc2c(C(=O)O)c(C)n(Cc3ccccc3C)c2C)c(OC)c1	/	/	1%	/	/	/
COc1cccc(Nc2nc(N)nc(-c3oc4ccccc4c3C)n2)c1	?	7.3µM*	-3%[38.3 µM]	-71*	39%	13µM*
O=C(N/N=C/c1cc(Cl)cc([N+](=O)[O-])c1O)C1CC1	?	15%	0%	98	/	-11%
CCOC(=O)C(O)(NC(=O)c1cccnc1)C(F)(F)F (configuration not stated)	i	-6%	1%	-3	-3%	1%
COc1ccc(-c2nnc(OCc3ccccc3)c3ccccc23)cc1	i	3%	9%	-87*	-3%	13%
CN(c1cccc(Cl)c1)S(=O)(=O)c1cccc(C(=O)Nc2nc3ccccc3[nH]2)c1	?	8.2µM*	0%	-62*	?	?
CCSc1nsc(NC(=O)Nc2cccc(F)c2)n1	?	16µM*	?	-95*	?	?
OCCNc1nc(-c2cccs2)nc2ccccc12	/	/	1%	/	/	/
CCCOc1ccc(-c2cc(C(F)(F)F)c(C#N)c(SCC(=O)O)n2)cc1	i	?	0%	-71*	-16%	-1%
CCOC(=O)c1c(NC(=O)CSc2nc3cc(Cl)ccc3c(=O)n2Cc2ccco2)sc(C(=O)N(C)C)c1C	i	?	12%	-58*	-18%[11.3 µM]	9%
CN(c1ccccc1)S(=O)(=O)c1ccc(NC(=O)c2ccc(-c3ccccc3)cc2)cc1	i	7%	?	-7	?	15%
CCN1CCCC1CNC(=O)c1cnn(-c2nccc(-c3ccc(C)o3)n2)c1C1CC1 (configuration not stated)	i	/	-1%	/	/	/
COc1ccc(OC)c(C(=O)N2CCOc3ccc(C(C)(O)CN(C)C)cc3C2)c1 (configuration not stated)	i	/	0%	/	/	/
CCCCN(CCCC)CCNC(=O)Cn1nc(CC)n2c(cc3sccc32)c1=O	/	/	5%	/	/	/
CCOC(=O)Cn1nc(NC(=O)c2ccc(C(=O)OC)cc2)cc1C	i	?	4%	-96*	-5%	-10%
SMILES	ATXN viability	MCF10A rerep	PINK1 modulator	IL-1B inflam inh	ATXN2 expr inh	SW480 rereplic
COc1ccc(C2CC(=O)Nc3c2c(C)nn3-c2nncc(-c3ccc(C)cc3)n2)c(OC)c1OC (configuration not stated)	i	/	2%	/	6%	/
COc1cc(-c2nc(-c3ccc(NC(=O)c4ccc5c(c4)OCO5)cc3)no2)cc(OC)c1OC	32µM*	9.2µM*	2%	?	?	?
O=C(NCCN1CCOCC1)c1ccc2c(c1)N(Cc1ccccc1F)C(=O)CS2	i	5%	-1%	3	-1%	0%
COc1ccc(/C=N/NC(=O)c2cccnc2)cc1COc1ccc(NC(C)=O)cc1	i	4.1µM*	15%	76	-2%	8.2µM*
COc1cccc([C@@H]2Oc3ccc(OC)cc3C(=O)[C@H]2O)c1	i	?	0%	22	11%	?
Cc1cc(NC(=O)Nc2cccc([N+](=O)[O-])c2)no1	i	-6%	3%	-6	4%	-153%[1.84 µM]
C/C(CC(=O)Nc1cccc(Cl)c1Cl)=N\NC(=O)c1ccccc1N	i	?	2%	-56*	1%	2%
Cc1ccc(CN2CCOc3ccc(CN4CCC(O)(c5cccnc5)CC4)cc3C2)cc1C	i	/	1%	/	/	/
O=C(COC(=O)c1cccc2c1C(=O)c1ccccc1C2=O)NC1CCCCC1	i	85%	-1%	-132*	-27%	-6%
COc1ccc(CN2CCC3(CC2)c2ccccc2[C@@H](NC(=O)c2ccsc2)[C@@H]3OC)cc1O	i	/	0%	/	/	/
CCC(=O)Nc1ccc(SC#N)cc1C	?	?	/	-101*	-14%	21%
CCOc1ccc(NC(=O)C(=O)NCC(c2cccnc2)N2CCc3ccccc32)cc1 (configuration not stated)	/	/	0%	/	/	/
COc1ccc(CCNC(=O)c2cccnc2)cc1	i	16µM*	-5%[38.3 µM]	14	3%	?
CCc1nc2ccccc2c(C(=O)OCC(=O)Nc2cccc(S(=O)(=O)N3CCOCC3)c2)c1C	?	109%	1%[38.3 µM]	-78*	?	?
CCn1c(=O)c([N+](=O)[O-])c(N2CCSCC2)c2ccccc21	i	?	-1%	-18	-2%	-3%
Cc1ccc(S(=O)(=O)NC(=O)Nc2ccc(N(C)C)cc2)cc1	?	19%	-1%	-80*	-19%	7.3µM*
O=C(c1n[nH]c2c1CCCC2)N1CCOc2ccc(C(O)C3CCCCC3)cc2C1 (configuration not stated)	i	/	2%	/	/	/
CCCC(=O)N1CCN(c2ccc([N+](=O)[O-])cc2Cl)CC1	i	-4%	-2%	-2	-7%	-3%
